Compounds without any hit were thinned out: in the full panel of roughly 83,000, 20% have a hit.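 Cells were grown in 96-well plates and exposed to the test compound at a single concentration for 48 hours; results are reported as percent growth, with values below 10 considered active.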 Unmarked numbers belong to inactive results. Activity calls are given as the source filed them.

Among the test systems are NCI-H23 lung; NCI-H226 lung; NCI-H322M lung; HOP-62 NSCLC; NCI-H460 lung; HOP-92 NSCLC; NCI-H522 lung; A549/ATCC NSCLC; 786-0 renal; COLO 205 colon; DU-145 prostate; K-562 leukemia; MALME-3M melanoma; MDA-MB-231 breast; RXF 393 renal; SF-268 CNS; SF-295 CNS; SF-539 CNS; UACC-257 melanoma; M14 melanoma.
What all share (test): NCI-60 one-dose screen, 48 h (100 = growth as untreated, 0 = no growth, -100 = all killed)
Holding throughout (conditions): 10 µM unless noted

With `CC(C)CNCC(O)COc1ccc(C(C)(C)c2ccc(OCC(O)CNCC(C)C)cc2)cc1` (stereo not given), the growth was 84.4% with NCI-H23 lung; 88.2% in the experiment on NCI-H226 lung; 81.3% in the experiment with NCI-H322M lung; 64.3% in the experiment with HOP-62 NSCLC; -22.2% (active) in the experiment on NCI-H460 lung; 20.2% with HOP-92 NSCLC. Moreover, the growth with NCI-H522 lung was 26.4%; in the experiment with A549/ATCC NSCLC, 37.5%; in the experiment with 786-0 renal, 26.1%; in the experiment on COLO 205 colon it was -65.8% (active); with DU-145 prostate, 44.7%; in the experiment with K-562 leukemia it was -60% (active). Besides, the growth in the experiment with MALME-3M melanoma is -63.1% (active); in the experiment on MDA-MB-231 breast it was -14.4% (active); with RXF 393 renal it was 41.8%; in the experiment with SF-268 CNS, 55.3%; with SF-295 CNS, 32.4%; with SF-539 CNS it was -41.1% (active). Also, the growth is -37.4% (active) in the experiment with UACC-257 melanoma and -57.5% (active) in the experiment with M14 melanoma.
For `CC(=O)Oc1ccc(C(OC(C)=O)OC(C)=O)cc1`, the growth in the experiment with NCI-H23 lung is 95.4%; in the experiment on NCI-H226 lung it was 108%; with NCI-H322M lung, 98.9%; in the experiment on HOP-62 NSCLC, 95%; with NCI-H460 lung, 111%; with HOP-92 NSCLC it was 113%. Further, the growth was 85.4% with NCI-H522 lung; 108% in the experiment on A549/ATCC NSCLC; 95.3% with 786-0 renal; 112% in the experiment with COLO 205 colon; 103% with DU-145 prostate; 89.6% with K-562 leukemia. Besides, the growth in the experiment on MALME-3M melanoma is 105%; in the experiment with MDA-MB-231 breast, 114%; in the experiment with RXF 393 renal it was 115%; in the experiment with SF-268 CNS, 93.3%; with SF-295 CNS, 99.1%; in the experiment on SF-539 CNS it was 99.7%. Further, the growth was 107% in the experiment on UACC-257 melanoma and 99.3% in the experiment with M14 melanoma.
As for `FC(F)(F)c1cccc([Si](F)(c2cccc(C(F)(F)F)c2)c2cccc(C(F)(F)F)c2)c1`, the growth in the experiment with NCI-H23 lung is 43.4%; in the experiment with NCI-H226 lung it was 70.3%; in the experiment on NCI-H322M lung, 91%; in the experiment on HOP-62 NSCLC it was 90.2%; with NCI-H460 lung it was 73.9%; in the experiment with HOP-92 NSCLC, 16.1%. Moreover, the growth is 53.2% in the experiment with NCI-H522 lung; 78.1% in the experiment with A549/ATCC NSCLC; 50.5% in the experiment with 786-0 renal; 102% with COLO 205 colon; 94% with DU-145 prostate; 62.2% in the experiment on K-562 leukemia. Further, the growth was 106% in the experiment on MALME-3M melanoma; 80.4% in the experiment with MDA-MB-231 breast; 87.6% with RXF 393 renal; 84% in the experiment on SF-268 CNS; 69.2% with SF-295 CNS; 101% with SF-539 CNS. Besides, the growth in the experiment on UACC-257 melanoma was 81.3%; in the experiment on M14 melanoma it was 86.1%.
With `CCn1cc(C(=O)O)c(=O)c2cc(F)c(N3CCN(CC(=O)Nc4ccc(C(C)=O)cc4)CC3)cc21`, the growth in the experiment on NCI-H23 lung is 93%; in the experiment with NCI-H226 lung, 86.3%; in the experiment on NCI-H322M lung, 101%; with HOP-62 NSCLC, 101%; in the experiment with NCI-H460 lung, 107%; in the experiment on HOP-92 NSCLC, 92.8%. Also, the growth was 96.9% with NCI-H522 lung; 94.6% in the experiment with A549/ATCC NSCLC; 98% in the experiment with 786-0 renal; 121% with COLO 205 colon; 111% in the experiment on DU-145 prostate; 94.6% with K-562 leukemia. Moreover, the growth was 105% in the experiment with MALME-3M melanoma; 100% in the experiment with MDA-MB-231 breast; 102% with RXF 393 renal; 102% with SF-268 CNS; 103% in the experiment with SF-295 CNS; 98% in the experiment on SF-539 CNS. The figures for the growth in the experiment on UACC-257 melanoma and in the experiment with M14 melanoma were 93.1% and 102%, respectively.
For the compound `COc1cc(Cn2cc3c(c2)-c2onc(CO)c2CC3)cc(OC)c1OC`, the growth in the experiment with NCI-H23 lung was 92.7%; in the experiment on NCI-H226 lung, 81.5%; with NCI-H322M lung it was 85.1%; in the experiment with HOP-62 NSCLC it was 85.7%; with NCI-H460 lung, 93.6%; with HOP-92 NSCLC, 67%. Moreover, the growth in the experiment on NCI-H522 lung is 87.7%; with A549/ATCC NSCLC it was 99.8%; in the experiment on 786-0 renal it was 90.9%; with COLO 205 colon, 107%; in the experiment on DU-145 prostate, 103%; in the experiment with K-562 leukemia it was 78.5%. The growth was 79.7% in the experiment with MALME-3M melanoma; 103% in the experiment with MDA-MB-231 breast; 95.8% in the experiment on RXF 393 renal; 96% with SF-268 CNS; 92.1% with SF-295 CNS; 96.8% in the experiment with SF-539 CNS. Further, the growth in the experiment on UACC-257 melanoma is 93.2%; with M14 melanoma, 85.8%.
For the compound `O=C(C[n+]1ccccc1Cl)c1ccc2c(c1)CCCC2`, the growth is 92% with NCI-H23 lung; 112% in the experiment on NCI-H226 lung; 106% in the experiment on NCI-H322M lung; 90.6% in the experiment on HOP-62 NSCLC; 107% in the experiment on NCI-H460 lung; 95.1% in the experiment on HOP-92 NSCLC. Moreover, the growth in the experiment with NCI-H522 lung is 87.4%; in the experiment with A549/ATCC NSCLC, 85.6%; in the experiment on 786-0 renal, 75.5%; in the experiment with COLO 205 colon it was 56.3%; in the experiment with DU-145 prostate it was 97.1%; with K-562 leukemia it was 82.9%. The growth in the experiment on MALME-3M melanoma is 81.8%; with MDA-MB-231 breast, 99.7%; with RXF 393 renal it was 95.8%; in the experiment with SF-268 CNS, 99.5%; with SF-295 CNS, 99.4%; with SF-539 CNS, 97.6%. The figures for the growth in the experiment on UACC-257 melanoma and with M14 melanoma were 101% and 86.2%, respectively.
For the compound `Nc1nc(Cl)cc(NCc2ccc(CNc3cc(Cl)nc(N)n3)cc2)n1`, the growth was 75.7% in the experiment with NCI-H23 lung; 70.8% in the experiment on NCI-H226 lung; 102% with NCI-H322M lung; 48.8% with HOP-62 NSCLC; 115% with NCI-H460 lung; 92.9% in the experiment with HOP-92 NSCLC. The growth was 49.8% in the experiment with NCI-H522 lung; 87.2% in the experiment on A549/ATCC NSCLC; 101% in the experiment with 786-0 renal; 103% in the experiment with COLO 205 colon; 96.4% in the experiment on DU-145 prostate; 47.8% in the experiment on K-562 leukemia. Moreover, the growth was 182% with MALME-3M melanoma; 83.1% in the experiment on MDA-MB-231 breast; 90.9% in the experiment with RXF 393 renal; 98.2% in the experiment with SF-268 CNS; 105% in the experiment on SF-295 CNS; 87.3% in the experiment with SF-539 CNS. The results for the growth in the experiment with UACC-257 melanoma and with M14 melanoma were 96% and 133%, respectively.
As to `O=S1(=O)N(CCNc2nccc(-c3c(-c4cccc(O)c4)nc4sccn34)n2)CCN1Cc1ccccc1`, the growth is 84.1% in the experiment with NCI-H23 lung; 71.2% with NCI-H226 lung; 101% with NCI-H322M lung; 143% in the experiment on HOP-62 NSCLC; 42% with NCI-H460 lung; 119% with HOP-92 NSCLC. Further, the growth with NCI-H522 lung is 52.1%; in the experiment on A549/ATCC NSCLC, 65.2%; in the experiment on 786-0 renal, 78.3%; in the experiment with COLO 205 colon it was 46.4%; in the experiment on DU-145 prostate, 74.1%; with K-562 leukemia, 46.1%. The growth in the experiment with MALME-3M melanoma was 50.8%; in the experiment with MDA-MB-231 breast, 52.6%; in the experiment with RXF 393 renal it was 68.6%; in the experiment on SF-268 CNS it was 86%; with SF-295 CNS it was 62.8%; in the experiment on SF-539 CNS, 63.9%. Also, the growth in the experiment on UACC-257 melanoma is 37.2%; in the experiment with M14 melanoma, 28.4%.

Values taken from PubChem BioAssay (NCI).
